This is an account of results in PMC7819943, “Rice protein-binding microarrays: a tool to detect cis-acting elements near promoter regions in rice”.

The full ranking holds about 35,000 sequences; the median of “fluorescence intensity (a.u.)” is about 10,000, and the highest 2% start at about 52,000. Many of the other results were omitted from the sample, so the highest values are more common in it than they were.

The target in this assay is T1, OsWOX13 (Oryza sativa, UniProt Q5QMM3 1-267).
T1 sequence: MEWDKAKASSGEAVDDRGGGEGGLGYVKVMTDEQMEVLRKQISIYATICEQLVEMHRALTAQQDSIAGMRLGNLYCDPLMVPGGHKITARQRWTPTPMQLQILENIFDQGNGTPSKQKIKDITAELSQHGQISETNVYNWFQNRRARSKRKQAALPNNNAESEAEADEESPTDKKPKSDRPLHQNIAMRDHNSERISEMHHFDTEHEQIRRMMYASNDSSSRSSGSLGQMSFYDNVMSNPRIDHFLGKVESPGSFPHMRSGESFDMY
Nature of the assay: protein-binding microarray (RPBM); PBS, 2% BSA, 51.3 ng/ul salmon testes DNA, 50 uM zinc acetate, 200 nM TF, 25 C, 1 h; high values mean tight binding. The conditions noted are these: protein: recombinant; tags: N-terminal polyhistidine and DsRed monomer fusion (pET32a); label: CyDye5-dUTP incorporated in the synthesized complementary strand; 3' TTTTT single-stranded linker to array surface; dsDNA, one strand shown. The method, boiled down:
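Transcription factors were made in E. coli BL21-CodonPlus as N-terminal fusions to a polyhistidine tag and DsRed, then purified on Ni–NTA. After primer extension with Cy5-dUTP and blocking with 2% BSA, a custom Agilent array was exposed for 1 h at 25 °C to 200 nM protein in PBS, 2% BSA, salmon testes DNA and 50 µM zinc acetate. Washed arrays were scanned on an Axon 4000B, and the binding signal is per-feature fluorescence intensity in arbitrary units.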
For the sequence “TTAAATATAGTTAATTAAACTAGCTAGCTCCTCCGATCCTCGGAGTCACCTAGTGCAG”, the binding signal was 12800 fluorescence intensity (a.u.).
In the case of “AAAATTGATGTTCTCTTTGGTGCATTTCTTTCTTATTGTCCGGAGTCACCTAGTGCAG” it was 26800 fluorescence intensity (a.u.); in that of “TGATAGATGGAAAATAAATTGGTAAAATTAGTAGATGGGACGGAGTCACCTAGTGCAG”, 39700 fluorescence intensity (a.u.).
In the case of “GTTCATGCAATAACGTTAATTTGGGACTAGATTAGTATCCCGGAGTCACCTAGTGCAG” it was 7620 fluorescence intensity (a.u.); in that of “GCTTGACGACACCATTCGGATTGTTCCATCACTTCCATACCGGAGTCACCTAGTGCAG”, 3540 fluorescence intensity (a.u.).
In the case of “TATTAAATTGACTATAGATGATTTGGAGCTAGTAATTGGCCGGAGTCACCTAGTGCAG” it was 36800 fluorescence intensity (a.u.).
For “TTGCTGATTGAAGCTGATACTGTCGTGAAATGAACCATGTCGGAGTCACCTAGTGCAG”, the binding signal is 38200 fluorescence intensity (a.u.).
Turning to “TGGAAGAAATTGATGTAATGCTCTGGCCTTTTCATGGATACGGAGTCACCTAGTGCAG”, the binding signal is 8100 fluorescence intensity (a.u.).
With “CTTAATTAATAGGGTATTAATAACCTCCCTAAAGTCATTGCGGAGTCACCTAGTGCAG”, the binding signal was 60200 fluorescence intensity (a.u.).
“TTAACAATATTTTAATGATTGCTCTTGTGCTTAGAAAATTCGGAGTCACCTAGTGCAG”: the binding signal is 5300 fluorescence intensity (a.u.).
Regarding “CAATTAATTGCTTATCCGTGGCCTTGATCAATTACTGTGCCGGAGTCACCTAGTGCAG”, the binding signal is 56600 fluorescence intensity (a.u.).
In the case of “GGAAATATGTTAATTAAAATAATGCAACCCTAATCAGCAACGGAGTCACCTAGTGCAG” it was 10500 fluorescence intensity (a.u.); in that of “GATAGATTAATATATGATATATCTTTTCACAAACATACAACGGAGTCACCTAGTGCAG”, 10500 fluorescence intensity (a.u.).
As for “CATGATTGAAACATTACTTGATGGCTTCTGGTCCTACCCACGGAGTCACCTAGTGCAG”, the binding signal is 53900 fluorescence intensity (a.u.).
As for “CTTAATTACTATTCCCTCCGTCATACAATATAAGAGATTTCGGAGTCACCTAGTGCAG”, the binding signal was 22500 fluorescence intensity (a.u.).
For the sequence “AATTGAGACTTCGGTAAAACTTAAGGGACTAAATTAACTACGGAGTCACCTAGTGCAG”, the binding signal was 52700 fluorescence intensity (a.u.).
“AAAACAGTTTGATTAGCTTTCTGTCGAATCTGTCATGCATCGGAGTCACCTAGTGCAG”: the binding signal is 16500 fluorescence intensity (a.u.).
In the case of “TCTAGATTTGATCATTTTGACCTCTTGCTCCGTTAGATCTCGGAGTCACCTAGTGCAG”, the binding signal was 9940 fluorescence intensity (a.u.).
Consider “GTACCAATTTAATTTATGTATCAATAAGAACATATCATGTCGGAGTCACCTAGTGCAG”, for which the binding signal was 22800 fluorescence intensity (a.u.).
Consider “AACCCAATAACGGTAACTGACAAAACGATGAAAACCAAACCGGAGTCACCTAGTGCAG”, for which the binding signal is 4460 fluorescence intensity (a.u.).
For the sequence “TACTACTAATTATTGTCTTCTTAGTAATCACCAAGTGTGCCGGAGTCACCTAGTGCAG”, the binding signal is 20700 fluorescence intensity (a.u.).
In the case of “TTCGATTTAACTGTTCTATTACTGAGGTACTCTTCGATTTCGGAGTCACCTAGTGCAG” it was 6940 fluorescence intensity (a.u.).
In the case of “TCGATTGACTGCATCTTTTCCTGAAAGTGAACATGCAGTGCGGAGTCACCTAGTGCAG” it was 32500 fluorescence intensity (a.u.); in that of “TTAACAATTGAAAGATCATCTCATTGGTTAATTTATTTGGCGGAGTCACCTAGTGCAG”, 6220 fluorescence intensity (a.u.); in that of “TATTGATTGATTGGTTAGTACTACAGTACTGTAGGAGTGGCGGAGTCACCTAGTGCAG”, 64700 fluorescence intensity (a.u.).
Take “GTTATGTAATTAAAACGTTGTTTTCTTCTAATATATTGTCCGGAGTCACCTAGTGCAG”: the binding signal is 7150 fluorescence intensity (a.u.).
The value for “TTTCAAATCTCAAATTGAAAGTTTTCAAAATTTTCAAATCCGGAGTCACCTAGTGCAG” was 3760 fluorescence intensity (a.u.); that for “ACTTTAATTAGTCGTGATCAATCAATCAATCTGAATCTGTCGGAGTCACCTAGTGCAG” was 65100 fluorescence intensity (a.u.).
Regarding “TATTTTGTAATCATTTGTTTTATATTTGAATTCCTGTCAGCGGAGTCACCTAGTGCAG”, the binding signal was 3710 fluorescence intensity (a.u.).
In the case of “AGTACTGTAGATAATAAAGTAAGTCACGAATAAAATAAATCGGAGTCACCTAGTGCAG” it was 50900 fluorescence intensity (a.u.).
The value for “ATAAAATTTAATATTAAATATGCATTTGAACAGCTATAAACGGAGTCACCTAGTGCAG” was 6360 fluorescence intensity (a.u.).
For the sequence “ACCCAGGCTTTGATTGCGATGATAAACCGAGCTCGCAGCACGGAGTCACCTAGTGCAG”, the binding signal was 13800 fluorescence intensity (a.u.).
On to “CTTATTAACATTTAATTTGGTTTCTTCCTTAATTTGTATCCGGAGTCACCTAGTGCAG”, for which the binding signal is 12600 fluorescence intensity (a.u.).
In the case of “AGCTAAATCTGTGATTGCCGTTGCATCTAGCCACGTCGTCCGGAGTCACCTAGTGCAG” it was 14600 fluorescence intensity (a.u.).
In the case of “CTTAATTGCGCGCGAATGGAGTAATACTAGTACTAGTATACGGAGTCACCTAGTGCAG”, the binding signal is 15100 fluorescence intensity (a.u.).
The value for “TATTATTTATTTTGTTTGTGATTTGCTTTGTTATTAATAGCGGAGTCACCTAGTGCAG” was 8380 fluorescence intensity (a.u.); that for “TTGTAATTAGTAGGGTGATTACTATTTGGTAATCATAAGTCGGAGTCACCTAGTGCAG” was 33000 fluorescence intensity (a.u.); that for “TCGTAAATTAATTATTAATAATATACTAATGGTATCCCCACGGAGTCACCTAGTGCAG” was 53900 fluorescence intensity (a.u.).
On to “AAATGATTGAATCCTAGAAACTCTGACCTATACAAGTGGTCGGAGTCACCTAGTGCAG”, for which the binding signal is 60500 fluorescence intensity (a.u.).
In the case of “TTAACAGATTCTTCTTAATTAATAAATAAGCTGTCATGATCGGAGTCACCTAGTGCAG”, the binding signal is 17300 fluorescence intensity (a.u.).
Consider “ACAAACACGTAATAACATTAATTTCAATCTACACATCATACGGAGTCACCTAGTGCAG”, for which the binding signal is 9270 fluorescence intensity (a.u.).
In the case of “TTTGCTAATGACAAATTAATTAGGCTTAATAAATTCGTCTCGGAGTCACCTAGTGCAG” it was 41500 fluorescence intensity (a.u.).
In the case of “TCCAATTTACTAATTACCACTTTATACGTACAATTATTGACGGAGTCACCTAGTGCAG” it was 23500 fluorescence intensity (a.u.).
With “GTACATGAATTTTGATTAATTGCTAATTTTACATATGGATCGGAGTCACCTAGTGCAG”, the binding signal is 26000 fluorescence intensity (a.u.).
Consider “CCCATGTAGATTGGGCCTGCTTAGTGAAGTCTCACGTAGCCGGAGTCACCTAGTGCAG”, for which the binding signal was 5240 fluorescence intensity (a.u.).
In the case of “GGAGAGCAATCAAGCGAAATTGACACGTGTCACGGCAGTGCGGAGTCACCTAGTGCAG” it was 30300 fluorescence intensity (a.u.).
The value for “CTTTGATTACATCAAGCCACTGAATTATCAGTTATAATCTCGGAGTCACCTAGTGCAG” was 23100 fluorescence intensity (a.u.); that for “TTGCTAAATTGTTGTCTTGGTTGATATTTTAGATTTCTTGCGGAGTCACCTAGTGCAG” was 10000 fluorescence intensity (a.u.).
